# In the supplement of paper PMC3334620:
# In all, about 33,000 sequences were measured (“E-score (-0.5 to 0.5)”: median about -0.012, highest 2% from about 0.27 on). The entries come from a sample that favours the highest values as a whole.
# Target: T1, Vhr1 (UniProt P40522)
# T1 sequence: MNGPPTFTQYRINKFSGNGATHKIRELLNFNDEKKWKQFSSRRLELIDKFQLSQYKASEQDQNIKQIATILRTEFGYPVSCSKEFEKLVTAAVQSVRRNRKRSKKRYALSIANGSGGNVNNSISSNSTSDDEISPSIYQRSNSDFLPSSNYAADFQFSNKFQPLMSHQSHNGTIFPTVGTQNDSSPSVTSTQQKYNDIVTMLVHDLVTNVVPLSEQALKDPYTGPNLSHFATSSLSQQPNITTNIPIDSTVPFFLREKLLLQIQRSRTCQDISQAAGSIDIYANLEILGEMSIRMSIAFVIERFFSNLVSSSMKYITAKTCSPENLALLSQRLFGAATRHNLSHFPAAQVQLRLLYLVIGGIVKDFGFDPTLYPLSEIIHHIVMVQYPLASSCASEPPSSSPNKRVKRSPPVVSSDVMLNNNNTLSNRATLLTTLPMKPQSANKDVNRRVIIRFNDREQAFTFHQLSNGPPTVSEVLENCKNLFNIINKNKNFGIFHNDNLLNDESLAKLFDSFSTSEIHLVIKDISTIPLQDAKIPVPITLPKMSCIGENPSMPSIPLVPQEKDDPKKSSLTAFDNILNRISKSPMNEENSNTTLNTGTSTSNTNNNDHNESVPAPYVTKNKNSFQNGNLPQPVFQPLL
# Experiment: PBM E-score (8-mer binding enrichment) (E-score (-0.5 to 0.5)); higher = stronger / more preferred TF binding
# Details: protein concentration: 200 nM; construct: GST-full length
# In short: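 Detection of bound protein used fluorescent anti-GST, with scans normalised by masliner. The proteins were GST-tagged yeast transcription factors applied at about 100-200 nM to universal all-10-mer Agilent arrays made double-stranded by primer extension. Each ungapped eight-base word, pooled with its reverse complement, was scored with an E-score from the Universal PBM Analysis Suite.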
row,Sequence,PBM E-score
1,GTGTGTTA,0.278
2,GGGACACA,0.297
3,AATAGTCA,0.344
4,AAAGGTGC,-0.162
5,GGTCGGCA,-0.138
6,TATATACA,0.162
7,CAGTCGCC,0.147
8,GGTCACAA,0.0224
9,CCGGCCGA,0.031
10,GGAGTCTA,0.0135
11,ATGTGTCC,0.157
12,AGATATGA,0.161
13,ATGTGTGA,0.29
14,ATGCAGTG,0.276
15,GGCAGACA,-0.0678
16,ACTCATCG,0.304
17,GTCACGTA,0.13
18,AGGGTCAC,-0.0656
19,AGGTGACG,-0.0476
20,CTAGGGGC,-0.146
21,ATTCGGCG,-0.00502
22,GTTCACTA,-0.133

row,Sequence,PBM E-score
1,ATCTAAAA,0.0219
2,GCATTGAC,-0.0613
3,AACACACC,0.27
4,ACTCCGAA,0.116
5,GTCATGAC,0.31
6,ATGCATGA,0.165
7,CATGACGA,0.22
8,GACTCGCC,0.276
9,CCGTGTTA,0.152
10,AGTCTACC,-0.0695
11,ATGGGTGC,0.0292
12,GCGGTAGC,0.0852
13,ACATCGCG,0.183
14,CCGATTTC,-0.129
15,CAACTCAG,0.0745
16,TACCGTCA,-0.0775
17,AGAGCCTC,-0.228
18,AAGTCACC,0.301
19,AGTCGGAC,-0.0678
20,ACCACATC,0.276
21,CCTCGGCC,0.00422
22,ACGAGTCT,0.0718

row,Sequence,PBM E-score
1,CACAATGC,0.132
2,CACCAGCC,0.143
3,ACGATGCT,0.0556
4,TCAATTGA,-0.0329
5,GGACTCCC,0.0918
6,TACTATGA,0.317
7,AGTCATGA,0.466
8,ATTTGACA,-0.00873
9,CAACATGC,0.15
10,CGTTTCGC,-0.0307
11,AAACCATC,0.273
12,ATTGATTG,0.0691
13,GGCTCAAC,-0.199
14,ATCACCCA,0.223
15,ACCATGAG,0.0389
16,CATTCGCC,0.00808
17,GAGACTAA,-0.00777
18,ATTGTGAA,-0.0037
19,CTAGTCAG,0.247
20,ACTCCACA,0.277
21,CAGAGTCA,0.344
22,TACGAGCA,-0.0868

row,Sequence,PBM E-score
1,ACACTTCG,0.0579
2,AGCGAGTC,0.275
3,ATAGCGCC,0.0931
4,AATCAAAT,-0.0562
5,GACTCACA,0.44
6,CACAACGC,0.134
7,GGGACTAA,-0.209
8,AGGAGTGG,0.0494
9,ATGAGCCA,0.271
10,ATAGGGGC,-0.0513
11,GGCAAAGA,-0.0131
12,CCGAGTCC,0.144
13,CGTATGAC,0.142
14,ATATTGGG,-0.038
15,GCAGCTCA,-0.254
16,AGGTGACA,0.0488
17,ACAGTGGG,-0.133
18,ACACACAC,0.316
19,CGAGCGAG,0.262
20,TCTCACCA,0.0878
21,CAGGACAC,0.135
22,ACAGTCAT,0.318

row,Sequence,PBM E-score
1,ATCAGAAC,0.0119
2,ACCATAGT,0.0959
3,GTCAATCA,0.221
4,CCTGATGC,-0.0265
5,CCCCTACG,-0.139
6,AGCAAATA,-0.0751
7,GGCCAGGA,-0.105
8,CGCGAGTA,0.112
9,CGATTCCA,0.0812
10,GTTCAAAC,-0.0829
11,AAAGGTTA,-0.357
12,ACAGTATC,-0.14
13,CGACTGTC,0.102
14,TCGCTGAA,0.0432
15,GGGATGAC,0.323
16,GGTCAACC,0.0175
17,GTGATATA,0.0452
18,CGAATCAC,0.331
19,CATGTTCG,0.0242
20,ACTACACG,0.221
21,ACGACTAA,0.194
22,TAGAGTAA,-0.082
